Laboratory results reported in PubChem BioAssay AID720540 (National Center for Advancing Translational Sciences (NCATS), 2013).
The campaign covered roughly 1,300 compounds. About 460 (35%) were called active. Not shown: some 39% with an inconclusive outcome. Calls follow the shape of the dose curve; as a rule, active = well fitted inhibition curve with a large enough effect; inconclusive = small, poorly fitted or top-dose-only effect; inactive = flat fitted curve, though single readings scatter. The list shows a part of the results.

target: Protein phosphatase EYA2 (Homo sapiens) (UniProt O00167); test: qHTS for Inhibitors of the Phosphatase Activity of Eya2: Confirmatory Assay for Cherry-picked Compounds; settings: purified EYA2 phosphatase activity, qHTS confirmation; series mostly up to 46.1 µM; also: nearly all actives have a fitted effect of over 65% in size
Sequence (O00167 whole entry, looked up): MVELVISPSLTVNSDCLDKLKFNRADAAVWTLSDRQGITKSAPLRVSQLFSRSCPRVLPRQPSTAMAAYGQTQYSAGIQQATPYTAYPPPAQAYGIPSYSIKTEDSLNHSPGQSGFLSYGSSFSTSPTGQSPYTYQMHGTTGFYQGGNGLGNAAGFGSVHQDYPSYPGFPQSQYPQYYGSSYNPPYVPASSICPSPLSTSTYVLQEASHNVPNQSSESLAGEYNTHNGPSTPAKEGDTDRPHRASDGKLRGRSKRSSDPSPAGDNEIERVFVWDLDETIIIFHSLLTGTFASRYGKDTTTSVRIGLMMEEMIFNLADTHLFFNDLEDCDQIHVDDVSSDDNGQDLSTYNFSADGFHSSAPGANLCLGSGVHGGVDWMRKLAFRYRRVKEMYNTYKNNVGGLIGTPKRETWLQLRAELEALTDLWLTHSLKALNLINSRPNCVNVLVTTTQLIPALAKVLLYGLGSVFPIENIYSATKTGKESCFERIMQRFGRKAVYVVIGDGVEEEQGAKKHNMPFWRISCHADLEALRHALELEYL
Summary of the method: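 Eya2 (0.2 uM working solution) preincubated 10 min at room temperature with compound in pH 7.5 HEPES buffer with MgCl2, BSA, DTT. OMFP added (50 uM working solution), 10 min more; fluorescence 485/525 nm, normalized to EGTA and DMSO.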
Potency is read from the fitted curve at half-maximal effect.

Compound	Potency
Cc1nn2c(c1-c1ccccc1)NC1=C(C(=O)CCC1)C2c1ccccc1 (configuration not stated)	inactive
Cc1cccc(NC(=S)N(CCN2CCOCC2)Cc2cc3cc4c(cc3[nH]c2=O)OCCO4)c1	inactive
CCN(CC)C(=O)c1ccc(O)c(OC)c1	inactive
Nc1[nH]nc2ncc3cc4ccccc4nc3c12	15.1 µM (active)
CCn1nc(C(=O)Nc2nc(-c3ccccn3)cs2)c2ccccc2c1=O	4.26 µM (active)
O=C(CSc1ccc2nnc(-c3ccccn3)n2n1)Nc1ccccc1C(F)(F)F	19 µM (active)
COc1ccc2[nH]cc(CCn3ccc(O)c(C/C=C/c4ccccc4)c3=O)c2c1	21.3 µM (active)
COc1ccc(N=C2SC(C(=O)N3CCN(c4ccc([N+](=O)[O-])cc4)CC3)CC(=O)N2C)cc1 (configuration not stated)	inactive
CCOC(=O)Cc1nnc(NC(=O)C(CC)Sc2nnc3c4ccccc4n(C)c3n2)s1 (configuration not stated)	16.9 µM (active)
c1ccc2cc(CSCc3nc4ccccc4[nH]3)ccc2c1	inactive
Cc1nc2ncccn2c1-c1csc(Nc2ccccc2)n1	3.38 µM (active)
CCOc1ccc(NC(=O)c2sccc2-n2cccc2)cc1	inactive
O=C(CSc1ccc(-c2ccccn2)nn1)Nc1cccc(F)c1	3.79 µM (active)
CCc1c(C)nc(Nc2nc(C)c3ccc(OC)cc3n2)[nH]c1=O	3.79 µM (active)
CCN(CC)c1ccc(/C=C2\C=Cc3ccccc32)cc1	6.75 µM (active)
O=C(Cc1ccccc1F)Nc1cccc(S(=O)(=O)N2CCCCC2)c1	inactive
COC(=O)C(Sc1ccc(Cl)cc1)C1SC(=S)N(Cc2ccccc2)C1=O (configuration not stated)	inactive
Cc1oc2c(Cl)c(Cl)c(O)c(CN(C)C)c2c1C(=O)c1ccc(Cl)cc1	19 µM (active)
O=C(Oc1ccc(C(=S)N2CCOCC2)cc1)c1cccc([N+](=O)[O-])c1	7.57 µM (active)
O=C(Oc1ccc(Cl)c2cccnc12)C12CC3CC(CC(C3)C1)C2	inactive
Cc1ccc(NC(=O)c2[nH]cnc2C(=O)NN)cc1	15.1 µM (active)

Compound	Potency
N[C@@H](Cc1cnc[nH]1)C(=O)Nc1ccc2ccccc2c1	21.3 µM (active)
CC(C)(C)C(=O)[C@H]1[C@H](c2ccccc2)[C@@]2(N=C(c3ccccc3)OC2=O)C2c3ccccc3C=NN21 (some centres not stated)	inactive
Cc1ccc(Nc2nc(NCCO)nc3c2cnn3C)cc1Cl	7.57 µM (active)
O=C(Nc1ccc(F)cc1)c1ccc2[nH]c(=O)c(=O)[nH]c2c1	4.78 µM (active)
N#C/C(=C\C1=C(N2CCOCC2)C(=C\c2ccccc2)/CC1)C(=O)Nc1ccccc1F	1.07 µM (active)
CN(C)c1ccc(/C=C/c2ccnc3ccc(-c4ccccc4)cc23)cc1	21.3 µM (active)
NC(=O)c1ccc(NC(=O)COC(=O)/C=C/c2ccc(Br)o2)cc1	inactive
Nc1ccc2nc3c(=O)[nH]c(=S)[nH]c3nc2c1	6.01 µM (active)
c1ccc(-c2ccc(C3=Nn4c(nnc4-c4cc(-c5ccccc5)n[nH]4)SC3)cc2)cc1	inactive
CCOc1ccc(Nc2cc3n(c(=O)n2)CCc2cc(OC)c(OC)cc2-3)cc1	6.75 µM (active)
S=C(Nc1ccc2c(c1)OCCO2)Nc1ccc2c(c1)OCO2	inactive
CC1CS(=O)(=O)CCN1N=Cc1ccc([N+](=O)[O-])o1 (configuration not stated)	inactive
O=[N+]([O-])c1ccc(/C=C2\C=Cc3ccccc32)cc1	4.78 µM (active)
O=C1C=C(Nc2ccccc2)C(=O)c2ccccc21	6.01 µM (active)
Oc1ccccc1C=NC1CCCCC1N=Cc1ccccc1O (configuration not stated)	19 µM (active)
O=C(Nc1ccc2nc(-c3ccco3)c(-c3ccco3)nc2c1)N1CCCC1	7.57 µM (active)
Oc1c(C(Nc2nc3ccccc3s2)c2ccco2)ccc2cccnc12 (configuration not stated)	9.53 µM (active)
CCCCn1nc(C(=O)Nc2ccc3c(c2)OCO3)c2ccccc2c1=O	12 µM (active)
COc1cc(N)c(Cl)cc1C(=O)N[C@H]1CCN(CCCOc2ccc(F)cc2)C[C@H]1OC	inactive
COc1ccc(N)cc1-n1c(C)ccc1C	inactive
O=c1c(O)cccc2cc(O)c(O)c(O)c12	8.49 µM (active)

Compound	Potency
CCOC(=O)N1CCC(NC(=O)c2cc3c(-c4ccccc4F)nn(C)c3s2)CC1	inactive
CCc1ccc(-c2csc(NC(=O)C3CC(=O)N(c4ccc5c(c4)OCCO5)C3)n2)cc1 (configuration not stated)	inactive
COc1cc(NC(=O)c2cccs2)c(OC)cc1NC(=O)Cc1ccccc1	10.7 µM (active)
CCC(C)Nc1nc(-c2ccccn2)nc2ccccc12 (configuration not stated)	8.49 µM (active)
O=S(=O)(Nc1nnc(-c2ccccc2)s1)c1ccc(Cl)cc1	15.1 µM (active)
N#Cc1ccc(CSc2nnc(-c3c[nH]c4ccccc34)n2-c2ccccc2)cc1	inactive
COc1ccc(Nc2nc(C(C)(C)C)nc3c2nnn3Cc2ccccc2Cl)cc1OC	inactive
CN=c1scc(C)n1/N=C/c1ccc2c(c1)OCO2	inactive
CCOC(=O)c1[nH]c2ccc(C(=O)OC)cc2c1C(=O)OCC	13.5 µM (active)
O=C(CN1C(=O)/C(=C/c2ccco2)SC1=S)Nc1ccc(C(=O)O)c(O)c1	16.9 µM (active)
COc1ccc(NC(=O)c2cc(-c3ccco3)nc3ccccc23)cn1	inactive
COc1ccc(N2CCN(Cc3cc4c(cc3Br)OCCO4)CC2)cc1	15.1 µM (active)
COc1cc([C@H]2Oc3cc([C@H]4Oc5cc(O)cc(O)c5C(=O)[C@@H]4O)ccc3O[C@@H]2CO)ccc1O	inactive
Cn1c(=O)cc2c3c(c(N4CCCCC4)ccc31)C(=O)c1ccccc1-2	3.38 µM (active)
CC(=O)Nc1cc(=O)c2cccnc2[nH]1	15.1 µM (active)
CN(C)c1ccc(N=Nc2ccnc3ccccc23)cc1	3.38 µM (active)
CCCC(=O)Nc1ccc(NC(=S)NC(=O)c2cccs2)cc1	inactive
CC(C)N=c1cc2n(-c3ccc(Cl)cc3)c3ccccc3nc-2cc1Nc1ccc(Cl)cc1	1.9 µM (active)
COc1ccc(CC(=O)Nc2cccc(Cl)c2C)cc1S(=O)(=O)N1CCOCC1	inactive
O=C1C(Nc2cccc(O)c2)=C(N2CCCCC2)C(=O)c2ccccc21	15.1 µM (active)
COc1ccc2c(c1)-c1c(ssc1=S)C(C)(C)N2S(=O)(=O)c1ccc(C)cc1	16.9 µM (active)

Compound	Potency
CC(=O)Nc1ccc2nc(C3CC3)n(Cc3ccc(Cl)cc3)c(=O)c2c1	inactive
COCc1nnc(NC(=O)c2ccc(S(=O)(=O)N3CCOCC3)cc2)o1	inactive
Cc1ccc(C(=O)Oc2ccc(N3C(=O)CCC3=O)c(C)c2)cc1	2.69 µM (active)
O=C(O)c1cccc2cccc(-c3c4ccc(=O)c(O)c-4oc4c(O)c(O)ccc34)c12	3.79 µM (active)
COC(=O)c1cc2c(ccc3ccccc32)oc1=O	7.57 µM (active)
O=C(NCc1ccco1)C1CC2CCC1C2 (configuration not stated)	inactive
CCOc1ccc2nc(N3CCCC(C(=O)N4CCN(CC)CC4)C3)sc2c1 (configuration not stated)	inactive
COc1ccc(/C=C2\CCc3ccccc3C2=O)cc1CN1CCOCC1	inactive
C[n+]1ccc(/C=C/c2cc[n+](C)c3ccccc23)c2ccccc21	9.53 µM (active)
COc1ccc(Nc2nc(-c3c(C)nc4ncccn34)cs2)cc1	3.38 µM (active)
Cc1c(NC(=O)/C(C#N)=C/c2ccc(-c3cc(Cl)ccc3Cl)o2)c(=O)n(-c2ccccc2)n1C	7.57 µM (active)
CC1CCN(C2=C(NS(=O)(=O)c3ccc(Br)cc3)C(=O)c3ccccc3C2=O)CC1	3.79 µM (active)
CCOC(=O)C(C)Sc1nc(-c2ccccn2)ncc1OC (configuration not stated)	2.13 µM (active)
S=c1[nH]nc(-c2ccccn2)n1/N=C/c1ccc(Br)s1	16.9 µM (active)
O=C(COc1ccccc1/C=C1/NC(=O)NC1=O)Nc1ccccc1	inactive
CCOc1ccc(S(=O)(=O)N2CCN(C)CC2)cc1NC(=O)c1ccccc1F	8.49 µM (active)
CCOC(=O)C1CCN(C2=C(NS(=O)(=O)c3ccc(Br)cc3)C(=O)c3ccccc3C2=O)CC1	3.79 µM (active)
CN(CC(=O)Nc1cccc(F)c1)C(=O)c1ccc(COc2ccccc2)cc1	inactive
O=C1C(=Cc2ccco2)CCC1=Cc1ccco1	4.78 µM (active)
